Compounds without any hit were thinned out: in the full panel of roughly 83,000, 20% have a hit.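 The test compound was applied at a single concentration to cells in 96-well plates for 48 hours, and percent growth was recorded.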 Activity calls are given as the source filed them. How the source made its calls: active means growth percent below 10; inactive means the rest.
Legend:
Assay in all cases: NCI-60 one-dose screen, 48 h (100 = growth as untreated, 0 = no growth, -100 = all killed)
NCI-H23 lung = tested on: NCI-H23 lung
NCI-H226 lung = tested on: NCI-H226 lung
NCI-H322M lung = tested on: NCI-H322M lung
HOP-62 NSCLC = tested on: HOP-62 NSCLC
NCI-H460 lung = tested on: NCI-H460 lung
HOP-92 NSCLC = tested on: HOP-92 NSCLC
NCI-H522 lung = tested on: NCI-H522 lung
A549/ATCC NSCLC = tested on: A549/ATCC NSCLC
786-0 renal = tested on: 786-0 renal
COLO 205 colon = tested on: COLO 205 colon
DU-145 prostate = tested on: DU-145 prostate
K-562 leukemia = conditions: 10 µM unless noted
MALME-3M melanoma = tested on: MALME-3M melanoma
MDA-MB-231 breast = tested on: MDA-MB-231 breast
RXF 393 renal = tested on: RXF 393 renal
SF-268 CNS = tested on: SF-268 CNS
SF-295 CNS = tested on: SF-295 CNS
SF-539 CNS = tested on: SF-539 CNS
UACC-257 melanoma = tested on: UACC-257 melanoma
M14 melanoma = tested on: M14 melanoma

Measured: growth

O=C(Nc1ccc(-c2ccc3c(c2)NC(=O)/C3=C\c2ccc[nH]2)cc1)Nc1cccc(Cl)c1
inactive: NCI-H322M lung; 10 µM unless noted 14.1% | HOP-92 NSCLC; 10 µM unless noted 41.5% | DU-145 prostate; 10 µM unless noted 24.6% | SF-268 CNS; 10 µM unless noted 32% | UACC-257 melanoma; 10 µM unless noted 22.3%
active: NCI-H23 lung; 10 µM unless noted -57.4% | NCI-H226 lung; 10 µM unless noted 2.01% | HOP-62 NSCLC; 10 µM unless noted -29.6% | NCI-H460 lung; 10 µM unless noted 1.16% | NCI-H522 lung; 10 µM unless noted -51.7% | A549/ATCC NSCLC; 10 µM unless noted -3.34% | 786-0 renal; 10 µM unless noted -41.6% | COLO 205 colon; 10 µM unless noted -58.6% | K-562 leukemia 7.56% | MALME-3M melanoma; 10 µM unless noted 7.96% | MDA-MB-231 breast; 10 µM unless noted -23.1% | RXF 393 renal; 10 µM unless noted -53.6% | SF-295 CNS; 10 µM unless noted -31% | SF-539 CNS; 10 µM unless noted -79.8% | M14 melanoma; 10 µM unless noted 9.34%

CC/C(=C(/c1ccc(O)cc1)c1ccc(OCCN(C)C(=O)COCCOCCNC(=O)c2ccc3c(c2)CN([C@@H]2CCC(=O)NC2=O)C3=O)cc1)c1ccccc1
active: MDA-MB-231 breast; 10 µM 8.81%
inactive: NCI-H23 lung; 1 µM 99% | NCI-H23 lung; 10 µM 97% | NCI-H226 lung; 1 µM 89.4% | NCI-H226 lung; 10 µM 65.4% | NCI-H322M lung; 1 µM 101% | NCI-H322M lung; 10 µM 85.2% | HOP-62 NSCLC; 1 µM 93.4% | HOP-62 NSCLC; 10 µM 81% | NCI-H460 lung; 1 µM 111% | NCI-H460 lung; 10 µM 114% | HOP-92 NSCLC; 1 µM 26.9% | HOP-92 NSCLC; 10 µM 18.2% | NCI-H522 lung; 1 µM 91.7% | NCI-H522 lung; 10 µM 90% | A549/ATCC NSCLC; 1 µM 89.4% | A549/ATCC NSCLC; 10 µM 85.3% | 786-0 renal; 1 µM 94% | 786-0 renal; 10 µM 96.7% | COLO 205 colon; 1 µM 91.3% | COLO 205 colon; 10 µM 79.3% | DU-145 prostate; 1 µM 107% | DU-145 prostate; 10 µM 109% | MALME-3M melanoma; 1 µM 64.1% | MALME-3M melanoma; 10 µM 31.4% | MDA-MB-231 breast; 1 µM 25.5% | RXF 393 renal; 1 µM 98.3% | RXF 393 renal; 10 µM 99% | SF-268 CNS; 1 µM 88.3% | SF-268 CNS; 10 µM 83.7% | SF-295 CNS; 1 µM 102% | SF-295 CNS; 10 µM 94.8% | SF-539 CNS; 1 µM 92.1% | SF-539 CNS; 10 µM 91.1% | UACC-257 melanoma; 1 µM 96.2% | UACC-257 melanoma; 10 µM 95.5% | M14 melanoma; 1 µM 89.9% | M14 melanoma; 10 µM 92%

Nc1nc2cc(-c3ccc4ncnc(NCc5ccccc5)c4c3)ccc2o1
active: NCI-H226 lung; 10 µM unless noted -45.9% | NCI-H322M lung; 10 µM unless noted -19.8% | HOP-62 NSCLC; 10 µM unless noted -46.1% | NCI-H460 lung; 10 µM unless noted 7.02% | HOP-92 NSCLC; 10 µM unless noted -39.5% | NCI-H522 lung; 10 µM unless noted -12.1% | 786-0 renal; 10 µM unless noted 9.02% | MALME-3M melanoma; 10 µM unless noted -23.8% | MDA-MB-231 breast; 10 µM unless noted -48.8% | RXF 393 renal; 10 µM unless noted -75.6% | SF-295 CNS; 10 µM unless noted -42.3% | SF-539 CNS; 10 µM unless noted -86.5%
inactive: NCI-H23 lung; 10 µM unless noted 24.4% | A549/ATCC NSCLC; 10 µM unless noted 11.4% | COLO 205 colon; 10 µM unless noted 52.9% | DU-145 prostate; 10 µM unless noted 15.9% | K-562 leukemia 25.9% | SF-268 CNS; 10 µM unless noted 25% | UACC-257 melanoma; 10 µM unless noted 68.4% | M14 melanoma; 10 µM unless noted 22.4%

CN1CCN(c2ccc3c4c(cccc24)C(=O)N(c2cccc(-c4nn(-c5ccccc5)cc4-c4nc5ccccc5s4)c2)C3=O)CC1
inactive: NCI-H23 lung; 10 µM unless noted 97.9% | NCI-H226 lung; 10 µM unless noted 95.9% | NCI-H322M lung; 10 µM unless noted 111% | HOP-62 NSCLC; 10 µM unless noted 114% | NCI-H460 lung; 10 µM unless noted 18.5% | HOP-92 NSCLC; 10 µM unless noted 71.7% | NCI-H522 lung; 10 µM unless noted 110% | A549/ATCC NSCLC; 10 µM unless noted 97.9% | 786-0 renal; 10 µM unless noted 46.5% | COLO 205 colon; 10 µM unless noted 91.1% | DU-145 prostate; 10 µM unless noted 58.4% | MALME-3M melanoma; 10 µM unless noted 74.4% | MDA-MB-231 breast; 10 µM unless noted 33.7% | RXF 393 renal; 10 µM unless noted 72.9% | SF-268 CNS; 10 µM unless noted 100% | SF-295 CNS; 10 µM unless noted 112% | SF-539 CNS; 10 µM unless noted 81.6% | UACC-257 melanoma; 10 µM unless noted 119% | M14 melanoma; 10 µM unless noted 90.6%
active: K-562 leukemia -57.6%

COc1cccc(-c2ccc(/C=N/NC(=O)c3[nH]c4ccc(Br)cc4c3-c3ccccc3)s2)c1
active: NCI-H23 lung; 10 µM unless noted -41.9% | NCI-H226 lung; 10 µM unless noted -1.63% | NCI-H460 lung; 10 µM unless noted -15.4% | NCI-H522 lung; 10 µM unless noted -65.4% | 786-0 renal; 10 µM unless noted -12.2% | COLO 205 colon; 10 µM unless noted -28.7% | DU-145 prostate; 10 µM unless noted 2.3% | MDA-MB-231 breast; 10 µM unless noted -20.5% | RXF 393 renal; 10 µM unless noted -63% | SF-268 CNS; 10 µM unless noted -9.89% | SF-295 CNS; 10 µM unless noted -46.2% | SF-539 CNS; 10 µM unless noted -83.9% | M14 melanoma; 10 µM unless noted -4.68%
inactive: NCI-H322M lung; 10 µM unless noted 49.1% | HOP-62 NSCLC; 10 µM unless noted 14.6% | HOP-92 NSCLC; 10 µM unless noted 43.1% | A549/ATCC NSCLC; 10 µM unless noted 10.7% | K-562 leukemia 15.7% | MALME-3M melanoma; 10 µM unless noted 33.1% | UACC-257 melanoma; 10 µM unless noted 45.7%

O=C1/C(=C/c2cnc(-c3ccccc3)s2)SC(=S)N1Cc1ccc2c(c1)OCO2
inactive: NCI-H23 lung; 10 µM unless noted 47.1% | NCI-H226 lung; 10 µM unless noted 75.6% | NCI-H322M lung; 10 µM unless noted 92.2% | HOP-62 NSCLC; 10 µM unless noted 12.2% | NCI-H460 lung; 10 µM unless noted 97.2% | HOP-92 NSCLC; 10 µM unless noted 48.6% | NCI-H522 lung; 10 µM unless noted 47.5% | A549/ATCC NSCLC; 10 µM unless noted 101% | 786-0 renal; 10 µM unless noted 31.2% | COLO 205 colon; 10 µM unless noted 125% | DU-145 prostate; 10 µM unless noted 86% | K-562 leukemia 42.1% | MALME-3M melanoma; 10 µM unless noted 70.2% | MDA-MB-231 breast; 10 µM unless noted 76.9% | RXF 393 renal; 10 µM unless noted 10.5% | SF-268 CNS; 10 µM unless noted 44.6% | SF-539 CNS; 10 µM unless noted 23.3% | UACC-257 melanoma; 10 µM unless noted 108% | M14 melanoma; 10 µM unless noted 107%
active: SF-295 CNS; 10 µM unless noted 9.27%
